Results published in PubChem BioAssay (Tox21).
“And” between values parts separate entries of the source, which are not always exact repeats. Equal entries are not always repeated. Results filed as inconclusive are left out. A call without a number means that no potency is given here. A structure can be active in one record and inactive in another. The source made the active and inactive calls. Calls come from the whole dose curve; as a rule, active = well fitted curve in the direction sought with a large enough effect in the repeat runs; inconclusive = weak or mixed curves; inactive = no such curve, though single readings can be large; an effect the other way counts as inactive or inconclusive. Starred links: 1 amine or outer side, 2 acyl side, 3 side chain; linkers in the order of their positions; H or OH if unused. Positions of bridges follow the written chain, without caps; N, C: chain ends. Non-standard residues stand in square brackets, D forms with d. Residues, ends and D or L forms follow the SMILES beside them. Chains are numbered I, II in the order given. Actinocin(9to1) = Cc1c2oc3c(C)ccc(C(=O)[*:1])c3nc-2c(C(=O)[*:2])c(N)c1=O; NMeV = CN[C@H](C(=O)O)C(C)C; Sar = CNCC(=O)O

Key:
[1] = qHTS RealTime-Glo MT Cell Viability Assay in HEK293 cells - 16 hour (AID 1224872); note: nearly all actives have a fitted effect of over 50% in size; note: potency is the fitted concentration of half-maximal effect; for activity change, negative = cytotoxicity: top concentration of the series differs between compounds
Summary of the method: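 HEK293 cells seeded with NanoLuc/prosubstrate reagent, rested 5 h at 37 C, then dosed and kept at 37 C up to 40 h. Nonlytic real-time luminescence from viable cells read at 0, 8, 16, 24, 32 and 40 h.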

[2] = qHTS RealTime-Glo MT Cell Viability Assay in HEK293 cells - 40 hour (AID 1224874); conditions: RealTime-Glo luminescence; max response: stronger effect = lower value; note: nearly all actives have a fitted effect of over 50% in size; note: potency is the fitted concentration of half-maximal effect
Summary of the method: (§1)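 Luminescence readout at each listed time point; HEK293, 600 cells/well, RealTime-Glo MT reagent added with cells; compounds pinned (23 nL in DMSO) after 5 h at 37 C; continuous culture at 37 C.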

[3] = A CellTox Green Cytotoxicity Assay to monitor cytotoxicity in HEK293 cells - 24 hour (AID 1224875); note: nearly all actives have a fitted effect of over 45% in size; note: potency is the fitted concentration of half-maximal effect; for activity change: series mostly up to about 77 µM
Summary of the method: (§2)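 Read-out: fluorescence of a cell-impermeant cyanine dye staining DNA of dead cells, proportional to cytotoxicity. HEK293, 600 cells/well with reagent, compound (23 nL DMSO) added after 5 h; reads at 0, 8, 16, 24, 32, 40 h.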

[4] = qHTS RealTime-Glo MT Cell Viability Assay in HepG2 cells - 32 hour (AID 1224877); note: nearly all actives have a fitted effect of over 55% in size; note: potency is the fitted concentration of half-maximal effect
Summary of the method: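 HepG2 cells (600/well) were dispensed with RealTime-Glo reagents, incubated 5 h at 37 °C, then treated with compounds in DMSO for up to 40 h. Nonlytic NanoLuc luminescence reflecting viable cells was read at each stated time point.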

[5] = A CellTox Green Cytotoxicity Assay to monitor cytotoxicity in HepG2 cells - 24 hour (AID 1224878); note: nearly all actives have a fitted effect of over 45% in size; note: potency is the fitted concentration of half-maximal effect
Summary of the method: (§3)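 HepG2, 600 cells/well premixed w/ CellTox Green; 5 h settle, 37 C/5% CO2; pintool cpd add (DMSO); 37 C, 40 h; fluorescence read at 0, 8, 16, 24, 32, 40 h.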

[6] = qHTS RealTime-Glo MT Cell Viability Assay in HEK293 cells - 0 hour (AID 1224880); note: nearly all actives have a fitted effect of over 45% in size; note: potency is the fitted concentration of half-maximal effect; for activity change, negative = cytotoxicity: top concentration of the series differs between compounds
Summary of the method: as §1

[7] = A CellTox Green Cytotoxicity Assay to monitor cytotoxicity in HEK293 cells - 32 hour (AID 1224881); note: nearly all actives have a fitted effect of over 40% in size; note: potency is the fitted concentration of half-maximal effect
Summary of the method: as §2

[8] = A CellTox Green Cytotoxicity Assay to monitor cytotoxicity in HepG2 cells - 40 hour (AID 1224879); note: nearly all actives have a fitted effect of over 40% in size; note: potency is the fitted concentration of half-maximal effect
Summary of the method: as §3

[9] = qHTS RealTime-Glo MT Cell Viability Assay in HepG2 cells - 8 hour (AID 1224873); note: nearly all actives have a fitted effect of over 55% in size
Summary of the method: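 HepG2 cells (600/well) mixed with RealTime-Glo MT reagent, settled 5 h at 37 C/5% CO2 before compound addition. Nonlytic NanoLuc luminescence from viable-cell prosubstrate reduction read repeatedly during 40 h treatment at 37 C.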

[10] = A CellTox Green Cytotoxicity Assay to monitor cytotoxicity in HepG2 cells - 16 hour (AID 1224876); note: nearly all actives have a fitted effect of over 45% in size; note: potency is the fitted concentration of half-maximal effect
Summary of the method: as §3

CN(C)c1ccc2nc3ccc(=[N+](C)C)cc-3sc2c1
Potency [1]: 2.97 µM (active) and 3.09 µM (active) and 2.68 µM (active) | Potency [2]: 1.67 µM (active) and 1.55 µM (active) and 2.68 µM (active) | Potency [3]: inactive | Potency [4]: 21 µM (active) and 12.3 µM (active) and 19 µM (active) | Potency [5]: inactive | Potency [6]: inactive | Potency [7]: inactive

O=C(OCc1ccccc1)c1ccc(O)cc1
Potency [1]: inactive | max response [2]: -24.2% (inactive) | Potency [3]: inactive | Potency [4]: inactive | Potency [5]: inactive | Potency [8]: 49 µM (active) and inactive | Potency [6]: inactive | Potency [7]: inactive

CCCCC(CC)COC(=O)CC(C(=O)OCC(CC)CCCC)S(=O)(=O)O (stereo unspecified)
Potency [9]: inactive | Potency [3]: 21.9 µM (active) | Potency [10]: 33.4 µM (active) and 38.9 µM (active) | Potency [4]: inactive | Potency [5]: 42 µM (active) and 38.9 µM (active) | Potency [8]: 42 µM (active) and 43.6 µM (active) | Potency [6]: inactive | Potency [7]: 21.9 µM (active)

CN1C(=O)c2ccc([N+](=O)[O-])cc2C1=O
Potency [1]: inactive | max response [2]: 0.763% (inactive) | Potency [3]: inactive | Potency [4]: inactive | Potency [5]: inactive | Potency [6]: inactive | Potency [7]: inactive

NC(Cc1ccc(Cl)cc1)C(=O)O (stereo unspecified)
activity change, negative = cytotoxicity [1]: 9.16% [at 0.29 µM] (inactive) | max response [2]: 10.5% (inactive) | activity change [3]: -5.17% [at 0.29 µM, stronger effect = higher value] (inactive) | activity change, negative = cytotoxic [4]: 0.542% [at 0.29 µM] (inactive) | cytotoxicity [5]: -5.86% [at 0.29 µM] (inactive) | activity change, negative = cytotoxicity [6]: 12.3% [at 0.29 µM] (inactive) | cytotoxicity increase [7]: -6.93% [at 0.29 µM] (inactive)

Oc1c(Cl)cc(Cl)c(Cl)c1Cc1c(O)c(Cl)cc(Cl)c1Cl
Potency [1]: inactive | Potency [2]: 2.45 µM (active) and 3.89 µM (active) | Potency [10]: inactive and 43.6 µM (active) | Potency [4]: inactive and 21.9 µM (active) | Potency [5]: inactive and 38.9 µM (active) | Potency [8]: 21.8 µM (active) and 38.9 µM (active) | Potency [6]: inactive | Potency [7]: 54.8 µM (active) and 49 µM (active) and inactive

Clc1ccc2c(c1)C(N1CCNCC1)=Nc1ccccc1O2
Potency [2]: 43.6 µM (active) and 23.9 µM (active) | Potency [10]: 54.9 µM (active) | Potency [5]: 54.9 µM (active) and 26.8 µM (active) | Potency [8]: 49 µM (active) and 26.8 µM (active) | Potency [6]: inactive

O=C(Nc1ccccc1SSc1ccccc1NC(=O)c1ccccc1)c1ccccc1
Potency [3]: inactive | Potency [10]: inactive | Potency [5]: inactive and 54.9 µM (active) | Potency [6]: inactive

Cc1cc(C2(c3cc(C)c(O)cc3C)OS(=O)(=O)c3ccccc32)c(C)cc1O
Potency [1]: inactive | max response [2]: -21.7% (inactive) and -18.4% (inactive) | Potency [3]: inactive | Potency [10]: inactive | Potency [5]: inactive | Potency [6]: 27.5 µM (active) and 24.5 µM (active) | Potency [7]: inactive

Cc1c2oc3c(C)ccc(C(=O)N[C@@H]4C(=O)N[C@H](C(C)C)C(=O)N5CCC[C@H]5C(=O)N(C)CC(=O)N(C)[C@@H](C(C)C)C(=O)O[C@@H]4C)c3nc-2c(C(=O)N[C@@H]2C(=O)N[C@H](C(C)C)C(=O)N3CCC[C@H]3C(=O)N(C)CC(=O)N(C)[C@@H](C(C)C)C(=O)O[C@@H]2C)c(N)c1=O (I: T[dV]P[Sar][NMeV] / II: T[dV]P[Sar][NMeV]; ester I:1-I:C, II:1-II:C; linker I:N-II:N via Actinocin(9to1))
Potency [1]: 33.7 nM (active) and 120 nM (active) | Potency [2]: 8.5 nM (active) and 16.9 nM (active) | Potency [3]: inactive | Potency [5]: inactive | Potency [6]: inactive | Potency [7]: inactive

CC(C)(C)c1cc(C(C)(C)C)c(O)c(C(C)(C)C)c1
Potency [1]: inactive | max response [2]: -7.81% (inactive) | Potency [3]: 54.9 µM (active) and 38.9 µM (active) | Potency [4]: inactive | Potency [5]: 54.9 µM (active) | Potency [8]: 49 µM (active) | Potency [6]: inactive | Potency [7]: 54.9 µM (active) and 34.7 µM (active)

CC(C)(c1ccccc1)c1ccc(Nc2ccc(C(C)(C)c3ccccc3)cc2)cc1
Potency [1]: inactive | max response [2]: -27.1% (inactive) and -13.6% (inactive) | Potency [3]: inactive | Potency [5]: inactive | Potency [8]: inactive | Potency [6]: inactive | Potency [7]: inactive

Cc1ccc(S(=O)(=O)Oc2ccc(N=Nc3ccc(-c4ccc(N=Nc5c(O)ccc6cc(S(=O)(=O)O)cc(S(=O)(=O)O)c56)c(C)c4)cc3C)cc2)cc1
Potency [1]: inactive | max response [2]: -0.0985% (inactive) | Potency [3]: inactive | Potency [10]: inactive | Potency [5]: inactive | Potency [8]: inactive | Potency [7]: inactive

NC(N)=Nc1nc(CSCC/C(N)=N/S(N)(=O)=O)cs1
Potency [1]: inactive | max response [2]: -7.2% (inactive) and 0.8% (inactive) | Potency [3]: inactive | Potency [5]: 3.89 µM (active) and inactive | Potency [6]: inactive | Potency [7]: inactive

CCc1ccc(C(c2ccc(CC)cc2)C(Cl)Cl)cc1
Potency [9]: inactive | Potency [4]: inactive | Potency [5]: inactive | Potency [8]: inactive | Potency [6]: inactive

CCC(C)(Oc1ccc(C2(c3ccc(OC(C)(CC)C(=O)O)cc3)CCCCC2)cc1)C(=O)O (stereo unspecified)
Potency [1]: inactive | max response [2]: 8.3% (inactive) | Potency [3]: inactive | Potency [4]: inactive | Potency [5]: inactive | Potency [6]: inactive | Potency [7]: inactive

CCCCCC(=O)O[C@]1(C(C)=O)CC[C@H]2[C@@H]3CCC4=CC(=O)CC[C@]4(C)[C@H]3CC[C@@]21C
Potency [2]: 24.4 µM (active) | Potency [3]: inactive | Potency [10]: inactive | Potency [5]: inactive | Potency [8]: inactive | Potency [6]: inactive | Potency [7]: inactive

CC1COc2c(N3CCN(C)CC3)c(F)cc3c(=O)c(C(=O)O)cn1c23 (stereo unspecified)
Potency [3]: inactive | Potency [5]: inactive | Potency [8]: inactive | Potency [7]: inactive

CCC(=O)/C=C/C1C(C)=CCCC1(C)C (stereo unspecified)
Potency [1]: inactive | max response [2]: -21.5% (inactive) and 0.0714% (inactive) | Potency [10]: inactive | Potency [5]: inactive | Potency [6]: inactive | Potency [7]: 49.1 µM (active) and inactive

c1ccc2n[nH]nc2c1
Potency [1]: inactive | max response [2]: 10.2% (inactive) and 5.87% (inactive) | Potency [3]: inactive | Potency [10]: inactive | Potency [5]: inactive | Potency [8]: inactive | Potency [6]: inactive | Potency [7]: inactive

CC(N)=O
Potency [1]: inactive | max response [2]: 14.5% (inactive) | Potency [3]: inactive | Potency [5]: inactive | Potency [8]: inactive | Potency [6]: inactive | Potency [7]: inactive

Cc1cccc([N+](=O)[O-])c1C(=O)O
Potency [1]: inactive | max response [2]: -0.164% (inactive) | Potency [3]: inactive | Potency [4]: inactive | Potency [5]: inactive | Potency [8]: inactive | Potency [6]: inactive | Potency [7]: inactive

CCOC(=O)C(C)C(C)=O (stereo unspecified)
Potency [1]: inactive | max response [2]: -0.314% (inactive) | Potency [3]: inactive | Potency [4]: inactive | Potency [5]: inactive | Potency [6]: inactive | Potency [7]: inactive

C=CC(=O)OCCCCCCOC(=O)C=C
Potency [2]: 49.6 µM (active) and 43.6 µM (active) | Potency [10]: inactive | Potency [4]: inactive and 49 µM (active) | Potency [5]: inactive | Potency [8]: inactive and 54.9 µM (active) | Potency [6]: inactive

CC(=O)CC(C)=O
Potency [1]: inactive | max response [2]: -5.33% (inactive) | Potency [3]: inactive | Potency [10]: inactive | Potency [5]: inactive | Potency [8]: inactive | Potency [6]: inactive | Potency [7]: inactive

CC[C@]1(O)C[C@@H]2CN(CCc3c([nH]c4ccccc34)[C@@](C(=O)OC)(c3cc4c(cc3OC)N(C)[C@H]3[C@@](O)(C(=O)OC)[C@H](OC(C)=O)[C@]5(CC)C=CCN6CC[C@]43[C@@H]65)C2)C1
Potency [1]: inactive | Potency [2]: 15.1 nM (active) and 5.4 nM (active) | Potency [3]: inactive | Potency [10]: inactive | Potency [5]: inactive | Potency [6]: inactive | Potency [7]: inactive

Cc1c(O)cccc1C(=O)N[C@@H](CSc1ccccc1)[C@H](O)CN1C[C@H]2CCCC[C@H]2C[C@H]1C(=O)NC(C)(C)C
Potency [9]: inactive | Potency [2]: 13.4 µM (active) | Potency [3]: inactive | Potency [10]: inactive | Potency [4]: inactive | Potency [5]: inactive | Potency [8]: 42.5 µM (active) and 10.7 µM (active) | Potency [6]: inactive | Potency [7]: inactive

c1cnc2cc3c(cc2n1)C1CNCC3C1
Potency [1]: inactive | max response [2]: 11% (inactive) | Potency [3]: inactive | Potency [4]: inactive | Potency [5]: inactive | Potency [8]: inactive | Potency [6]: inactive | Potency [7]: inactive
